# High-throughput results (PubChem BioAssay)
# Most compounds without a hit are left out; they make up all but 6.2% or so of the library.
# Cardio protect = protects H9c2 cardiomyocytes from peroxide injury. protection from H2O2 cell death, % at 20 µM. actives 0.63% (n = 360,000). AID 588492. H2O2 injury protection, ATPLite, 2 h;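 active = compounds giving at least 50% protection of heart cells from peroxide-induced death in the single-dose screen, raw or plate-pattern-corrected value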
# NR3A LBD binder = modulators (binders) of human NR3A ligand-binding domain; NR3A LBD differential scanning fluorimetry, Tm shift; 0% = protein alone, 100% = glycine-bound protein; Tm shift relative to glycine control, % at 25 µM; actives 2.5% (n = 340,000); AID 1259313;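 active = melting temperature shift of at least 10% of the positive control shift, at one fixed dose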
# AHR act = activators of human aryl hydrocarbon receptor; actives 2.5% (n = 320,000); AHR-responsive luciferase reporter cells, luminescence; activation, % at 5 µM; AID 2796; in the data active = activation above about 47%
# Target sequence (P35869 whole entry, looked up): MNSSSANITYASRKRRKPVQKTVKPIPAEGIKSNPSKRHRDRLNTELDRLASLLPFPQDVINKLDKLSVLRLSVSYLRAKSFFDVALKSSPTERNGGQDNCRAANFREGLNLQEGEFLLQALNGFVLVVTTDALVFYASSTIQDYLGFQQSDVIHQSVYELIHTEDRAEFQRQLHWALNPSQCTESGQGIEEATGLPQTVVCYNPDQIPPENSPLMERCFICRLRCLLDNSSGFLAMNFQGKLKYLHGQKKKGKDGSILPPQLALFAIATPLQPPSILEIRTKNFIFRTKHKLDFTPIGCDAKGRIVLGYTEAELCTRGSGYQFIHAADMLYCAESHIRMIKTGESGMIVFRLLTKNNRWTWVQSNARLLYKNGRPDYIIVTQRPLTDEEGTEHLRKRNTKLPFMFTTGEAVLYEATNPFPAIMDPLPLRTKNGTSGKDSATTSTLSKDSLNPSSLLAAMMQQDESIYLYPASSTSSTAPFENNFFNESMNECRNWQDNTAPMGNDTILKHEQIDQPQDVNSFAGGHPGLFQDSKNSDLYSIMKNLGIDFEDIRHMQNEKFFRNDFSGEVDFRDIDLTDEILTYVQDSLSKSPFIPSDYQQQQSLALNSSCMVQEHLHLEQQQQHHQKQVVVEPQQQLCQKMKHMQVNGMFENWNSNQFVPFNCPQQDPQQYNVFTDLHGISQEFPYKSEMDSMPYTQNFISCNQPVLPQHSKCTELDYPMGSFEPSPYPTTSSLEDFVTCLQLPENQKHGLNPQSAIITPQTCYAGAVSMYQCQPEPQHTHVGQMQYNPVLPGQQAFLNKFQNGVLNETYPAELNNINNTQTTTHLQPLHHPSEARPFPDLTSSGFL
# AI-2 QS mod = Vibrio harveyi AI-2 quorum sensing modulation. activity change, % at 7.5 µM. Vibrio harveyi JMH597 AI-2 luminescence/OD600 ratio, 9 h; hits give low values; strain lacks LuxN and CqsS sensors; 0 = neutral-control median. actives 0.4% (n = 300,000); in the data active = activity change below about -75%, passing the limit was not always enough;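 also: luminescence divided by OD600 gain over 9 h not by final OD600 alone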
# Mot1-301 SUMO = blocks SUMOylation pathway, rescuing yeast Mot1-301 growth; actives 1% (n = 320,000); growth rescue, % at 18.8 µM; S. cerevisiae Mot1-301 growth rescue, ATP luminescence, 38.5C; percent above DMSO median, 100 means doubled; AID 2716;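 active = every valid replicate shows activation above 250% relative to neutral control wells; inactive = the rest, any valid replicate at or below 250%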
# NTR1 ag = NTR1 (human) agonism; P30989; NTR1-U2OS beta-arrestin-GFP spot imaging, agonist mode; activation, % at 20 µM; actives 0.17% (n = 330,000);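 active = activation at or above 40% of the spot to cytoplasm intensity ratio, with at least 20 cells analyzed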
# Numbers stand for hits; - = inactive; . = no result shown.
SMILES,Cardio protect,NR3A LBD binder,AHR act,AI-2 QS mod,Mot1-301 SUMO,NTR1 ag
COc1ccccc1-c1cnn2c(NC3CCCC3)cc(C)nc12,-,-,-,-,-,-
COc1ccc(N(CC(=O)Nc2ccc(F)c(Cl)c2)S(=O)(=O)c2c(C)noc2C)cc1,-,16,-,-,-,-
Clc1ccc(Cn2nnc(-c3ccccc3)n2)cc1,-,-,-,-81,-,-
C/C(=N\Nc1ccc([N+](=O)[O-])cc1)c1ccc(N2CCOCC2)cc1,-,-,-,-,-,-
COc1ccc(/C=N/NC(=O)c2cccc(Br)c2)cc1CSc1ccccn1,-,-,56,-,-,-
Cc1ncc(CO)c(/C=N/NC(=S)Nc2ccc(Cl)c(Cl)c2)c1O,-,23,-,-210,-,-
CCc1nnc(N2C(=O)c3cccc4cccc(c34)C2=O)s1,-,-,76,-,-,-
COc1cc(/C=N/NC(=O)c2ccncc2)ccc1OC(=O)c1cc(OC)c(OC)c(OC)c1,-,-,-,-,-,-
Cc1ccc2c(c1)C1CN(C)CCC1N2S(=O)(=O)c1ccccc1F (stereo not given),-,-,-,.,-,-
Oc1ccc(/C=N/Nc2cccc3cccnc23)c(O)c1,-,32,-,-,-,-
COc1cc(Cl)c(S(=O)(=O)N2CCCC2)cc1Cl,-,-,-,-,-,-
CC(C)c1ccc(C(=O)N2CCCC(c3cc(C(=O)Nc4ccc5c(c4)OCO5)no3)C2)cc1 (stereo not given),-,.,.,.,.,.
CCn1cc(C(=O)N(C)CC(OC)OC)c(=O)c2cc(S(=O)(=O)N3CCOCC3)ccc21,-,-,-,-,-,-
COC(=O)c1cc2sc(Cl)cc2n1CC(=O)Nc1cccc(SC)c1,-,15,-,-,-,-
O=[N+]([O-])c1ccc(Cl)c(S(=O)(=O)Nc2cccc(-c3ccc(N4CCCC4)nn3)c2)c1,-,16,-,-,-,-
COc1cc(/C=C2\COC/C(=C\c3ccc(O)c(OC)c3)C2=O)ccc1O,53,26,-,-,-,-
O=C(c1ccccc1)N1CCOC(O)(c2ccccc2)C1c1ccccc1 (stereo not given),-,-,.,.,.,.
O=C(O)CC1c2ccccc2CCN1S(=O)(=O)c1ccc(F)cc1 (stereo not given),-,-,-,-,-,-
CN(C)c1ccc(C=O)c(Oc2ccccc2)c1,-,.,.,.,.,.
O=C(Nc1cccc(Br)c1)c1cc2ccccc2o1,-,32.0,-,-,-,-
C/C(=N\NC(=O)c1ccccc1OCc1ccc(F)cc1)c1ccccn1,53.0,-,-,.,-,-
C#CCNC(=O)C1=C[C@@H](c2cn(C(C)=O)c3ccccc23)C[C@@H](OCCCCO)O1,-,-,65,-,-,-
Cc1ccc2nc(SC(C)C(=O)Nc3cccc([N+](=O)[O-])c3)[nH]c2c1 (stereo not given),-,-,66.4,-,-,-
COc1cccc(C(=O)NN2CC(O)=C(c3nc(C)cs3)C2=N)c1,-,-,53.5,-,-,-
COc1ccc(NC(=O)NCCCN2CCc3ccccc3C2)cc1,-,-,-,-,-,-
SMILES,Cardio protect,NR3A LBD binder,AHR act,AI-2 QS mod,Mot1-301 SUMO,NTR1 ag
COc1ccc(/C=C/C(=O)NC(=S)Nc2cc3oc4ccccc4c3cc2OC)cc1,-,-,-,-,-,-
CC1=CCC2C(=O)N(c3cccc(C(=O)Nc4ccc(Cl)cc4)c3)C(=O)C2C1 (stereo not given),-,-,69,-,-,-
Cc1ccc(S(=O)(=O)Cc2cc(F)c([N+](=O)[O-])cc2[N+](=O)[O-])cc1,-,-,-,-,-,-
CCCCCc1cc(=O)oc2c(C(CCN3CCCC(C)C3)c3cc(OC)c(OC)c(OC)c3)c(OC)cc(OC)c12 (stereo not given),-,-,-,-,-,-
O=C(Nc1ccc2nc(-c3ccccc3)[nH]c2c1)c1cccs1,-,30,-,-,-,-
O=C(O)CCC(=O)Nc1ccc(-c2nc3ccc(C(=O)c4ccccc4)cc3[nH]2)cc1,-,-,-,-,-,-
CC(=O)Nc1ccc(C(=O)OCC(=O)NC2CCCCCC2)cc1,-,.,.,.,.,.
CN(CC1COc2ccccc2O1)C(=O)c1ccc(Cl)c(S(=O)(=O)N2CCCCCC2)c1 (stereo not given),-,-,-,.,-,-
Cc1ccc(-c2cc(-c3ccccc3)nc(N/N=C/c3cccnc3)n2)cc1,-,-,63.3,-,-,-
CCN(C(=S)NC(=O)c1ccco1)c1cccc2ccccc12,-,-,-,.,-,-
Cc1nn(CCCC(=O)NCc2ccc(Cl)cc2)c(C)c1[N+](=O)[O-],-,11.8,-,-,-,-
